Among all 350,000 compounds or so, about 31,000 (8.9%) were called active. Inconclusive results (about 15%) are left out. This is one part of a sample in which actives are shown more often than they occur. The call rests on the fitted dose curve; in most records, active means well fitted inhibition curve with a large enough effect; inconclusive means small, poorly fitted or top-dose-only effect; inactive means no such curve, though single readings can be large or run the other way.
molecular target: Histone-lysine N-methyltransferase EHMT2 (Homo sapiens) (UniProt Q96KQ7); experiment: qHTS Assay for Inhibitors of Histone Lysine Methyltransferase G9a; settings: G9a H3K9 monomethylation, AlphaScreen, 2 h; series mostly up to 102 µM; activity, negative = inhibition: at the top concentration; further: nearly all actives have a fitted effect of over 75% in size
Sequence (Q96KQ7 913-1193 limits assumed): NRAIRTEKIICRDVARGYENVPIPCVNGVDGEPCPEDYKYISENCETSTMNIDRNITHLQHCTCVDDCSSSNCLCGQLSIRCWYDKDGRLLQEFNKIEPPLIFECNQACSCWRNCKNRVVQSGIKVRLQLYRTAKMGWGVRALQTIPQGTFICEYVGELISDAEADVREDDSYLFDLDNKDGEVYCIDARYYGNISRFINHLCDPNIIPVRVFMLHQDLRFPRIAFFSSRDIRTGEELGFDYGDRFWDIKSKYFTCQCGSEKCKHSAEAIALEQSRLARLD
Procedure, shortened: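 Quantitative HTS format: methyltransferase activity on a biotin-tagged H3K9 peptide is measured by AlphaScreen, using a rabbit anti-monomethyl-H3K9 antibody with streptavidin donor and anti-IgG acceptor beads. Final levels are 20 nM enzyme, 500 nM peptide, 20 uM SAM; 2 h RT.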
On the % scale 0 is the no-effect control and ±100 the full control effect; potency means the concentration at half of the fitted maximal effect.

Compound	Potency	activity, negative = inhibition
CN(C)CC1CCCCC1=O (stereo unspecified)		-0.643% [at 59 µM] (inactive)
CN(C)c1ccc(/C=C2\CC3C4CC=C5CC(O)CCC5(C)C4CCC3(C)C2=O)cc1 (stereo unspecified)		18.3% [at 59 µM] (inactive)
CCc1ccc(OCC(=O)N2CCN(CC(=O)Nc3ccccc3Cl)CC2)cc1		-1.72% [at 2.33 µM] (inactive)
Cc1ccc2c(c1)C1CN(C)CCC1N2C(=O)Cn1nnc(-c2ccccc2F)n1 (stereo unspecified)		-16.7% (inactive)
CC(Cc1ccccc1)NCCC(c1ccccc1)c1ccccc1 (stereo unspecified)		-1.18% [at 59 µM] (inactive)
CNC(=S)N/N=C1\C2CN3CCN(C2)CC1(c1ccccc1)C3		29.9% [at 59 µM] (inactive)
O=C(C1CCN(CC2CCCCC2)CC1)N1CCCC1	8.91 µM (active)	
Cc1c(C(=O)O)cccc1-n1c(C)cc(/C=C2\C(=O)NC(=O)N(c3ccc4c(c3)OCO4)C2=O)c1C	28.2 µM (active)	
Cn1c(O)c(C=Nc2ccc3c(c2)CCC3)c(=O)n(C)c1=O		-5.96% [at 59 µM] (inactive)
Cc1nn(-c2ccccc2)c(C)c1NC(=O)COC(=O)Cc1ccccc1		-0.2% (inactive)
CC[C@H]1CN2CCc3cc(OC)c(OC)cc3[C@@H]2C[C@@H]1C[C@H]1NCCc2cc(OC)c(OC)cc21		inactive
CCOC(=O)C1CN(C)CCC1=O (stereo unspecified)		26.6% [at 2.33 µM] (inactive)
COc1ccc(CCn2c(O)c(C=NCCCn3ccnc3)c(=O)[nH]c2=O)cc1OC		21% (inactive)
CCC(C)n1c(O)c(/C=N/Nc2nc3c(c(=O)n(C)c(=O)n3C)n2C)c(=O)[nH]c1=S (stereo unspecified)	25.1 µM (active)	
CCOC(=O)c1c(N)n(Cc2ccccc2)c2nc3ccccc3nc12		-1.61% (inactive)
CN(C)S(=O)(=O)c1cc(C(=O)N2CCC(C(=O)O)(c3ccccc3)CC2)ccc1Cl		8.28% (inactive)
CCOc1ccc(C2SCC(=O)Nc3c2c(C)nn3C2CCOC(C)(C)C2)cc1 (stereo unspecified)		-15.8% (inactive)
CN(C)c1nc(N(C)C)nc(N(C#N)CCCl)n1	39.8 µM (active)	
CC(=NCc1ccc2c(c1)OCO2)c1c(O)[nH]c(=O)[nH]c1=O		-21.4% [at 12.7 µM] (inactive)
Cc1ccc(N(C)C(=O)Oc2cccc3ccc(C)nc23)cc1		31.5% (inactive)
O=C(COC(=O)c1ccccc1)Nc1ccccc1Sc1ccccc1		84.5% [at 59 µM] (inactive)
CN(C)/C=C(\C=[N+](C)C)c1[nH]ncc1[N+](=O)[O-]		-35.8% (inactive)
COc1ccc(CN2CCN(c3ccccc3F)CC2)c(OC)c1	11.2 µM (active)	
COCc1cc(OC(=O)N(C)C)nc(-c2ccc(C)c(Cl)c2)n1		64.1% (inactive)
COC(=O)C1=C(c2ccc3ccccc3c2)C[C@@H]2CC[C@H]1N2C(=O)NCCO		26.7% [at 2.33 µM] (inactive)
Clc1ccc2nc3c(c(-c4ccccc4)c2c1)CNCC3		-15.8% [at 59 µM] (inactive)

— PubChem BioAssay AID504332 (National Center for Advancing Translational Sciences (NCATS), 2011)
